From PubChem BioAssay AID1347431 (National Center for Advancing Translational Sciences (NCATS), 2020)
Among all 1,200 compounds or so, fewer than 10 were called active. Not all results are given here. A number with no mark means an inactive call. Calls come from the whole dose curve; as a rule, active = well fitted curve in the direction sought with a large enough effect; inconclusive = small, poorly fitted or top-dose-only effect, or another doubt; inactive = no such curve, though single readings can be large or run the other way.

test: Confirmatory qHTS assay for inhibitors of Activation Induced Cytidine Deaminase (AID): UDG signals; settings: UDG coupled enzyme activity counter-screen; series mostly up to 115 µM; activity change, negative = inhibition: at the top concentration; note: 0% is about no effect
Source text: Assay Provider (PI) Patricia Gearhart Ph.D.
National Institute on Aging
National Institute of Health (NIH), Bethesda, MD
Assay Provider (PI) Rahul Kohli Ph.D.
Perelman School of Medicine
University of Pennsylvania, Philadelphia, PA
Activation-Induced Deaminase (AID) is a cytosine deaminase which converts cytosine into uracil within stretches of ssDNA. The presence of uracil in DNA initiates a cascade of mutagenic DNA repair to introduce point mutations and DNA double strand breaks. Specific targeting of AID to the immunoglobulin heavy chain loci (Igh) promotes mutagenesis in the antibody variable region for somatic hypermutation (SHM) or switch regions leading to class switch recombination (CSR). However, AID also plays a role in accumulating unnecessary mutations across the genome. Mis-targeting of AID results in the initiation of tumor development and leads to greater drug resistance among cancer cells when continually expressed. To identify an AID inhibitor, a small molecule library will be screened in collaboration with NCATS core facility at NIH. To confirm biological function, inhibitors will be examined in an in vitro murine B-cell activation assay and subsequent secondary validation screens. Top molecules will be further screened to identify inhibitory efficacy against a wild type primary splenocytes assay. Using these approaches, we hope to identify a small molecule with great efficacy and low toxicity for use as a molecular probe to further characterize AID's intricacies, or even as a therapeutic.
A FRET based analysis of cytosine deamination, was developed to identify potential inhibitors of AID catalytic activity. This screen has two signal output, Read 1 evaluates the AID inhibition response. The second readout (Read 2) evaluates UDG response and is uses as a counterscreen to exclude false positive inhibitors. Inhibition in AID and inactivity in the UDG signal is the desired outcome for this assay.
SEQUENCE No. (e.g., 1, 2, 3, etc.); […] (e.g., Cells, Incubation, Reagent, etc.); VALUE; DESCRIPTION
1a; Reagent; 3 uL; [4/3x] 1 uM AID/2.67 U/mL UDG
1b; Reagent; 3 uL; 2 U/mL UDG
1c; Reagent; 3 uL; 1 uM AID
2a; Compound; 46 nL; Follow-up plates (0.64 uM - 10 mM)
2b; Control; 46 nL; ATA ([…] - 10 mM)
3; Time; 10 min; incubation at room temperature
5; Time; 4 hr; incubation at room temperature
6; Reagent; 4 uL; [2x] 250 mM NaOH
7; Time; 15 sec; centrifuge at 1000 rpm
8; Time; 30 min; incubation at room temperature
9a; Detection; fluorescence (Read 1: AID); EnVision (PerkinElmer) plate reader, 540 excitation and 590 emission filters
9b; Detection; fluorescence (Read 2: UDG); EnVision (PerkinElmer) plate reader, 560 excitation and 665 emission filters
NOTES (numbers refer to sequence above)
1a; Reagents were dispensed in a medium-binding black solid-bottom Greiner plates (789176F) using a BioRptr liquid dispenser. Dispense 3 uL of [4/3x] 1 uM AID (provided by Kohli lab) and [4/3x] 2 U/mL UDG (NEB M0280L) into columns 1, 2, 5 to 48.
1b; Dispense 3 uL of [4/3x] 2 U/mL UDG into column 3.
1c; Dispense 3 uL of [4/3x] 1 uM AID into column 4.
2a; Compound (7-points [uM]: 0.64; 3.2; 16; 80; 400; 2,000; 10,000; […]) double pin-transferred (Dip Factor = 2) using the Kalypsys (Wako USA) pintool equipped with a 1536 pinhead for a final concentration range of 7.32 nM - 114 uM.
2b; 10 mM Aurintricarboxylic Acid (Sigma A1895) (ATA, 8-point, n = 2, 1:2.5 dilution in column 2) double pin-transferred (Dip Factor = 2) using the Kalypsys (Wako USA) pintool equipped with a 1536 pinhead for a [final] range of 186 nM - 114 uM.
3; Room temperature incubation.
4; Dispense 1 uL of substrate mixture from the Kohli lab [4x] […] DJC20 and [4x] 250 nM DJC23 into columns 1 to 48 .
5; Room temperature incubation.
6; Dispense 4 uL of substrate mixture [2x] 250 mM NaOH into columns 1 to 48.
7; Centrifugation step to remove bubbles.
8; Room temperature incubation
9a; Fluorescence signal (column label AID) was read using the EnVision plate reader. […]

**Q.** For Cc1ccc(C)c(N2CCN(CCCNC(=O)c3cnn(-c4cccc(Cl)c4)c3C3CCN(C(=O)OC(C)(C)C)CC3)CC2)c1, which “activity change, negative = inhibition” value is on record?
**A.** -6.96%

**Q.** Which “activity change, negative = inhibition” value does the source give for Cc1cccc(OC(C)C(=O)N2CCC(c3nc4ccccc4o3)CC2)c1C (stereo unspecified) here?
**A.** -9.18%

**Q.** With COc1ccc(-c2csc3nc(-c4ccc(C)cc4)oc(=O)c23)cc1OC as the compound, how does the “activity change, negative = inhibition” value read?
**A.** -0.182%

**Q.** With COc1ccc(OCCCn2c(=O)oc3ccc(C)cc32)cc1 as the compound, how does the “activity change, negative = inhibition” value read?
**A.** -5.37%

**Q.** Which “activity change, negative = inhibition” value does the source give for Cc1ccc(Cl)cc1N(C)C(=O)c1cc2ccc3cccnc3c2[nH]1 here?
**A.** 0.172%

**Q.** With COc1ccc(OC)c(NC(=O)Cn2c(=O)cc(C)c3c(C)nn(-c4cccc(Cl)c4C)c32)c1 as the compound, how does the “activity change, negative = inhibition” value read?
**A.** 10.9%

**Q.** For COc1ccccc1NC(=O)c1cc2cc3ccc(OC)c(Cl)c3nc2s1, which “activity change, negative = inhibition” value is on record?
**A.** 8.79%

**Q.** Which “activity change, negative = inhibition” value does the source give for Cc1ccc(C)c(CSc2cn(CCNC(=O)c3cccs3)c3ccccc23)c1 here?
**A.** -2.36%

**Q.** For CCOc1ccc(NC(=O)CSc2nccn2-c2cccc(C)c2C)cc1, which “activity change, negative = inhibition” value is on record?
**A.** -4.02%

**Q.** Which “activity change, negative = inhibition” value does the source give for CCOc1ccc(S(=O)(=O)c2c(C(=O)c3ccc(C)c(C)c3)cnc3ccccc23)cc1 here?
**A.** -3.6%

**Q.** With CCC1CCCCN1C(=O)CSc1nc(-c2ccc(OC)cc2)cc(C(F)(F)F)n1 (stereo unspecified) as the compound, how does the “activity change, negative = inhibition” value read?
**A.** -16.9%

**Q.** Which “activity change, negative = inhibition” value does the source give for CCn1cc(C(=O)NCc2ccccc2OC)c(=O)c2cc(S(=O)(=O)N3CCCCC3)ccc21 here?
**A.** -14.6%

**Q.** Which “activity change, negative = inhibition” value does the source give for Cc1ccccc1OCC(=O)Nc1cccc(C(=O)OCc2cc(=O)n3c(C)csc3n2)c1 here?
**A.** 1.99%

**Q.** For COc1ccc(CC(=O)N(Cc2nc(-c3ccc(C)cc3)no2)C(C)C)cc1, which “activity change, negative = inhibition” value is on record?
**A.** 5.81%

**Q.** Which “activity change, negative = inhibition” value does the source give for Cc1ccccc1-c1nc(CS(=O)CC(=O)N2CCN(c3cc(Cl)ccc3C)CC2)c(C)o1 (stereo unspecified) here?
**A.** -9.14%

**Q.** Which “activity change, negative = inhibition” value does the source give for CS(=O)(=O)N(Cc1ccccc1)c1ccc(C(=O)Nc2ccc(Cl)cc2)cc1 here?
**A.** 2.66%

**Q.** For CCOC(=O)c1cc(-c2ccc(C)cc2)n(CCC(=O)Nc2ccc(OC)c(OC)c2)c1C, which “activity change, negative = inhibition” value is on record?
**A.** 1.84%

**Q.** For Cc1nc2c(-c3ccccc3)c(C)nn2c(C)c1CCC(=O)N1CCN(c2ccc(F)cc2)CC1, which “activity change, negative = inhibition” value is on record?
**A.** 0.55%

**Q.** With C=Cc1ccc(CSc2nc(-c3ccc(C)cc3)nc3c2Cc2c(CO)cnc(C)c2O3)cc1 as the compound, how does the “activity change, negative = inhibition” value read?
**A.** -10.6%

**Q.** For CCc1ccc(CN(Cc2ccco2)C(=O)c2ccc(OC)cc2)cc1, which “activity change, negative = inhibition” value is on record?
**A.** -8.82%

**Q.** With COc1ccc(CC(=O)NCC(c2cccs2)S(=O)(=O)c2ccc(Cl)cc2)cc1 (stereo unspecified) as the compound, how does the “activity change, negative = inhibition” value read?
**A.** -11.8%

**Q.** Which “activity change, negative = inhibition” value does the source give for Cc1cc(N(C)Cc2ccccc2)n2nc(-c3ccc(C(C)(C)C)cc3)nc2n1 here?
**A.** -13.6%

**Q.** For Cc1cc(C)cc(Nc2nc3cc(Cl)c(Cl)cc3nc2-n2nc(C)cc2C)c1, which “activity change, negative = inhibition” value is on record?
**A.** 4.6%

**Q.** For N#CC1=C2SCN(C3CCCCC3)CN2C(=O)CC1c1c(F)cccc1Cl (stereo unspecified), which “activity change, negative = inhibition” value is on record?
**A.** -4.69%

**Q.** Which “activity change, negative = inhibition” value does the source give for Cc1c(C(=O)N(C)Cc2ccccc2)sc2nc(-c3ccc(F)cc3)cn12 here?
**A.** -10.1%

**Q.** With CCOC(=O)c1cccc(NC(=O)c2oc3c(c2C)-c2nn(CC)cc2CC3)c1 as the compound, how does the “activity change, negative = inhibition” value read?
**A.** -7.26%

**Q.** For COc1ccc(OCC(=O)NCC(c2ccc(Cl)cc2)N2CCCCC2)cc1 (stereo unspecified), which “activity change, negative = inhibition” value is on record?
**A.** -10.1%

**Q.** Which “activity change, negative = inhibition” value does the source give for CC1CCCCN1C(=O)c1ccc2c(c1)N(Cc1ccc(Cl)cc1)C(=O)c1ccccc1S2=O (stereo unspecified) here?
**A.** 0.84%

**Q.** With Cc1ccc(Cl)cc1N1CCN(C(=O)Cn2cnc3nc4c(cc3c2=O)CCCC4)CC1 as the compound, how does the “activity change, negative = inhibition” value read?
**A.** -9.53%

**Q.** Which “activity change, negative = inhibition” value does the source give for CC(C)(C)C1CCc2c(sc(NC(=O)c3ccccc3F)c2C(=O)NCc2ccco2)C1 (stereo unspecified) here?
**A.** -16.7%

**Q.** With COc1ccc(C(=O)N2CCc3cc(OC)c(OC)cc3C2COc2ccccc2OC)cc1 (stereo unspecified) as the compound, how does the “activity change, negative = inhibition” value read?
**A.** -10.4%

**Q.** Which “activity change, negative = inhibition” value does the source give for COc1ccc(CCN2CCC(CNC(=O)c3cnn(-c4ccc(C)cc4)c3C3CCN(C(=O)OC(C)(C)C)CC3)CC2)cc1 here?
**A.** -7.6%

**Q.** With Cc1ccc(CNC(=O)C2CCCN(c3nc4ccccc4n4cccc34)C2)cc1 (stereo unspecified) as the compound, how does the “activity change, negative = inhibition” value read?
**A.** -0.725%

**Q.** For COC(=O)c1ccc(CSc2nnc3ccc4ccccc4n23)cc1, which “activity change, negative = inhibition” value is on record?
**A.** 1.41%

**Q.** For Cc1cccc(N2CCN(C(=O)c3cccn3-c3nnc(N4CCCCC4)s3)CC2)c1C, which “activity change, negative = inhibition” value is on record?
**A.** -2.85%

**Q.** Which “activity change, negative = inhibition” value does the source give for Cc1ccc(-c2cn(-c3cccc(Cl)c3)c(S(=O)(=O)CC(=O)Nc3cccc(C)c3)n2)cc1 here?
**A.** -10.9%

**Q.** Which “activity change, negative = inhibition” value does the source give for Cc1ccc2c(c1)C(c1ccc(F)cc1)N(C(=O)COc1ccc(Cl)cc1Cl)CC(=O)N2 (stereo unspecified) here?
**A.** -0.309%

**Q.** With CCC(C(=O)N1CCN(c2ccccc2)CC1)n1nc(C)n2c(cc3sccc32)c1=O (stereo unspecified) as the compound, how does the “activity change, negative = inhibition” value read?
**A.** -0.471%

**Q.** With CCOc1ccccc1CNC(=O)c1cnc2sc(N3CCCCCC3)nn2c1=O as the compound, how does the “activity change, negative = inhibition” value read?
**A.** 1.93%

**Q.** Which “activity change, negative = inhibition” value does the source give for COc1ccc(N2CCN(C(=O)c3nn(C)c4c3CSc3ccccc3-4)CC2)cc1 here?
**A.** -14.2%

**Q.** Which “activity change, negative = inhibition” value does the source give for Cc1cccn2c(=O)c3cc(C(=O)N(Cc4ccccc4)C(C)C)sc3nc12 here?
**A.** 3.34%

**Q.** Which “activity change, negative = inhibition” value does the source give for CCCCN(CC)CCNC(=O)C1CCN(c2nnc(C)c3c(C)n(-c4ccc(C)cc4)nc23)CC1 here?
**A.** -1.82%

**Q.** Which “activity change, negative = inhibition” value does the source give for CCOC(=O)c1c(C)oc2nc(C)nc(N(CC(C)C)CC(C)C)c12 here?
**A.** -17.5%

**Q.** With CCCN(CCC)CCNC(=O)c1cc2c(-c3ccc(Cl)cc3)nn(C)c2s1 as the compound, how does the “activity change, negative = inhibition” value read?
**A.** -0.229%

**Q.** With CCCCN(CCCC)CC(O)Cn1cc(/C=C/C(=O)c2ccccc2)c2ccccc21 (stereo unspecified) as the compound, how does the “activity change, negative = inhibition” value read?
**A.** -1.73%

**Q.** With COc1cccc(N2CCN(C(=O)c3cnn(-c4ccc(C)cc4C)c3C3CCN(C(=O)OC(C)(C)C)CC3)CC2)c1 as the compound, how does the “activity change, negative = inhibition” value read?
**A.** -4.76%
